D2 PAM-1: D2 dopamine receptor (human) potentiation. potentiation, % at 10 µM. P14416. AID 485347. actives 0.34% (n = 340,000). HEK293 T-REx D2, calcium flux, EC20 dopamine potentiation;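 active means potentiation over 3 SD above the plate norm, cut at about 30% in these data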; further: 0% is about no effect
Target sequence (P14416 whole entry, looked up): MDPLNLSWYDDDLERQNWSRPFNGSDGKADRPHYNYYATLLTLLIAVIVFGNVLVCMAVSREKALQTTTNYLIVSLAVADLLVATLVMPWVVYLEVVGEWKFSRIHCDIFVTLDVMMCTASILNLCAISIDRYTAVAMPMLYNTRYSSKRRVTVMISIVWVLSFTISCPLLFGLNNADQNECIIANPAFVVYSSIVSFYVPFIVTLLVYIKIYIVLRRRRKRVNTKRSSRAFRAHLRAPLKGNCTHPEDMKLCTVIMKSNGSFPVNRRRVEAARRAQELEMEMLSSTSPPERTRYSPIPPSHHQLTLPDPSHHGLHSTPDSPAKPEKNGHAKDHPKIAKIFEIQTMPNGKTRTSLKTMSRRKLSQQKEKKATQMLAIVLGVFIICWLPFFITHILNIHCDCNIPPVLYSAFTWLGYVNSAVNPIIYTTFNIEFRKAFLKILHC
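Tetracycline-induced HEK293 T-REx cells force-coupled to calcium signalling expressed D2; compounds were pin-added after a 10 s baseline, read kinetically 180 s, then an EC20 dopamine challenge followed with a further 180 s calcium read.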
D2 ag-1: activates the human D2 dopamine receptor. P14416. AID 485358. actives 0.53% (n = 340,000). activation, % at 2 µM. HEK293 T-REx D2 cells, calcium flux agonist mode;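 active means activation over 3 SD above normal in the single-dose calcium agonist read, cut at about 30% in these data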; further: 0% is about no effect
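Tetracycline-induced HEK293 Trex cells with D2 receptor force-coupled to calcium signaling, plated overnight at 30 C and loaded with no-wash calcium dye. Calcium flux read kinetically for 180 s after compound addition; responses flag agonists.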
D2 PAM-2: potentiates the human D2 dopamine receptor allosterically | P14416 | DiscoveRx D2 beta-arrestin cells, luminescence, 90 min; 100% = 57 uM dopamine signal | potentiation, % (no concentration beside the values) | actives 0.23% (n = 360,000) | AID 624464; in the data active means potentiation above about 50%
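D2 cells co-treated with compound plus 50 nM dopamine (EC20) for 90 min at 37 deg C to detect potentiation. Beta-arrestin recruitment was read as enzyme-fragment luminescence after 1 h at ambient temperature. Full response was set by 57 uM dopamine.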
D2 antagonist: antagonists of human D2 dopamine receptor. actives 2% (n = 340,000). inhibition, % at 10 µM. HEK293 TREx D2 cells, calcium flux, dopamine EC80. AID 485344. P14416; in the data active means inhibition above about 30%; inactive means below that, where a call was filed; further: 0% is about no effect
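Compounds are added to dye-loaded, induced HEK293 T-REx cells coupled to calcium release via D2; after a 3 min kinetic read an EC80 dopamine stimulus is given and fluorescence is recorded for 3 more min.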
D2 ag-2: agonists of human D2 dopamine receptor (beta-arrestin); P14416; AID 624465; actives 0.084% (n = 360,000); DiscoveRx PathHunter D2 beta-arrestin, luminescence, 90 min; 100% = 57 uM dopamine signal; activation, % (no concentration beside the values); in the data active means activation above about 40%
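Agonist mode: compounds alone added to overnight-plated D2 PathHunter cells for 90 min at 37 C, with 57 uM final dopamine (EC100) defining full response. Beta-arrestin recruitment detected by chemiluminescent reagent, read after 1 h at ambient temperature.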
* marks the source's active call; other numbers are inactive results; u = inconclusive; x = not tested or not shown. Shown are actives, neighbours in structure and some others; about 2.4% of the full set was active somewhere.

SMILES	D2 PAM-1	D2 ag-1	D2 PAM-2	D2 antagonist	D2 ag-2
COc1nc(OC)nc(N2CCCCCC2)n1	4	-1	-4	33*	0
CCN1CCN(C2=C(NS(=O)(=O)c3ccc(C)cc3)C(=O)c3ccccc3C2=O)CC1	-1	0	-24	39*	3
CCC(Nc1ccc(-c2nc(-c3ccco3)no2)cc1[N+](=O)[O-])c1ccccc1 (stereo not given)	-27	-1	x	x	x
C/C(=N\NC=O)c1ccncc1	30*	0	-8	3	-18
COc1ccc(/C=C2\CCCc3c2nc2ccccc2c3C(=O)O)cc1OC	13	184*	x	31*	x
Fc1ccccc1N1CCN(CCCc2ccccc2)CC1	-19	8	-9	74*	-3
O=C(Nc1ccc2c(c1)CCCN2C(=O)c1ccco1)c1cc([N+](=O)[O-])ccc1Cl	-1	0	56*	1	7
CC(Oc1ccc(Br)cc1)C(=O)NC1CCN(Cc2ccccc2)CC1 (stereo not given)	2	0	-32	64*	-5
C=CCN(CC=C)Cc1c(C)[nH]c2c(C)c(C)ccc2c1=O	31*	0	-6	6	-4
Cc1ccc(C)c(NC(=O)c2ccc3c(c2)CCCN3S(C)(=O)=O)c1	0	0	x	x	x
N/C(=N\OC(=O)c1ccc(Cl)cc1)c1cccnc1	-10	0	27	8	u
O=c1c(N2CCN(c3cccc(Cl)c3)CC2)csc2ccc(Cl)cc12	-12	1	x	x	x
CN1C(=O)N(CC(=O)N2CCN(c3ncccn3)CC2)C(=O)C12CCCCC2	-15	0	-32	12	-4
COc1ccccc1CNC(=O)CCCNC(=O)c1ccc(Cl)cc1	30*	0	-9	-19	0
O=c1c2c(nc3cc(-c4ccccc4)[nH]n13)CCC2	-4	0	-9	-19	1
COc1ccc(C(=O)NCCCn2ccnc2)cc1	2	0	21	-7	-2
COc1cc(/C=C/C(=O)CC(=O)/C=C/c2ccc(O)c(OC)c2)ccc1O	-13	53*	-10	27	4
CCOC(=O)C1C(C(=O)OCC)C1(c1ccccc1)c1ccccc1 (stereo not given)	13	1	-11	-9	-1
CCNCc1nc2cc(OC)c(OC)cc2c(=O)[nH]1	1	1	-10	33*	0
O=C(C1CCN(c2ncnc3c2nc2n3CCCCC2)CC1)N1CCCCC1	-12	35*	-8	13	6
CN(c1ccccc1)S(=O)(=O)c1cccc(NC(=O)CN2CCc3ccccc3C2)c1	-13	28	16	33*	u
CCCCN(CCCC)CCNC(=O)c1cc(=O)[nH]c2ccc(S(=O)(=O)N3CCCCCC3)cc12	-7	-1	x	x	x
CC1=C(C)CC(C(=O)NCCc2ccccc2)C(C(=O)O)C1 (stereo not given)	-7	3	14	-1	4
CCCS(=O)(=O)NC(=O)C1(C)CCCN(C(=O)COc2ccc(Cl)cc2Cl)C1 (stereo not given)	x	x	-22	x	-7
Cc1ccc2c(=O)c(C(=O)c3ccc(F)cc3)cn(CC(=O)NCCc3ccccc3)c2n1	6	0	x	x	x
SMILES	D2 PAM-1	D2 ag-1	D2 PAM-2	D2 antagonist	D2 ag-2
CN(C)c1ccc(/C=C2\SC(=S)N(Nc3ncc(C(F)(F)F)cc3Cl)C2=O)cc1	-3	45*	-23	-19	-6
Cc1cc(C)cc(-n2nnc(-c3nc(-c4ccccc4F)no3)c2C)c1	-5	0	x	x	x
Cc1cccc(CN2CCN(C(c3ccccc3)c3ccc(Cl)cc3)CC2)c1 (stereo not given)	-22	-2	-24	31*	-6
Cc1ccc(NC(=O)NCCOCCn2c(=O)oc3ccccc32)cc1C	-5	-1	x	x	x
CC(=O)c1cccc(NS(=O)(=O)c2ccc(N/C=C\C(=O)c3ccc(C)cc3)cc2)c1	3	0	64*	-2	4
O=C(NN=C1CCCC1)c1ccn[nH]1	-1	0	8	42*	-2
OC1CCCN(c2c3c(nc4cc(-c5cccc(F)c5)nn24)CCCC3)C1 (stereo not given)	0	0	2	47*	0

Screens as filed in PubChem BioAssay.
